Results on six compounds are retold here after ChEMBL document CHEMBL1157539, “Thousands of chemical starting points for antimalarial lead identification” (Nature, 2010).

Format in all cases: functional
For experiment [1], the system named is Plasmodium falciparum. The experiment is described as follows: GSK_TCMDC: Inhibition of Plasmodium falciparum 3D7 in whole red blood cells, using parasite LDH activity as an index of growth. Test compounds present at 2uM.
The test system of experiment [2] is Plasmodium falciparum. As to the kind of experiment: GSK_TCMDC: Inhibition of Plasmodium falciparum Dd2 in whole red blood cells, using parasite LDH activity as an index of growth. Test compounds present at 2uM.
The subject of a further experiment is HepG2. The experiment is described as follows: GSK_TCMDC: Percent inhibition of human HepG2 cell line. Test compounds present at 10uM.

As usually defined, the Inhibition is the share of the control response that was lost under treatment. On to `CC[C@H]1CN2CCc3cc(OC)c(OC)cc3[C@@H]2C[C@@H]1C[C@H]1NCCc2c1cc(OC)c(OC)c2Br`, for which the values for the Inhibition with Plasmodium falciparum [1], in the experiment with Plasmodium falciparum [2] and in the experiment on HepG2 were 99%, 97% and 45%, respectively.
For `C=C[C@H]1CN2CC[C@@H]1C[C@H]2[C@H](O)c1cc(-c2ccc(F)cc2)nc2ccc(OC)cc12.Cl`, in that order: 99%, 98% and 5%.
For `CC(Cc1ccc(NC(=O)CCNCc2ccccc2)cc1)NCCc1cccc(Cl)c1` (stereo not drawn), in that order: 100%, 100% and 100%.
For `COC(=O)c1ccc(CC(C)NCC(O)c2cccc(C(F)(F)F)c2)cc1.Cl` (stereo not drawn), in that order: 97%, 87% and 0%.
Turning to `Cl.OC(CNC1CCCCCC1)c1ccc(Cl)c(Cl)c1` (stereo not drawn), the Inhibition with Plasmodium falciparum [1] is on record as 99%; in the experiment with Plasmodium falciparum [2] it was 98%; in the experiment on HepG2 it was 0%.
In the case of `O=[N+]([O-])c1ccc(Oc2c(Cl)cc(S(=O)(=O)NC3CCC(CN4CCC(c5c[nH]c6ccccc56)CC4)CC3)cc2Cl)c(Cl)c1` (stereo not drawn), the values for the Inhibition in the experiment on Plasmodium falciparum [1], in the experiment with Plasmodium falciparum [2] and in the experiment with HepG2 were 100%, 64% and 30%, respectively.
